Mtb hypoxia rep = PubChem AID 1159583; M. tuberculosis hypoxia-regulated fluorescent reporter, fluorescence; hit rate 0.1% among 300,000; fluorescence inhibition, % (no concentration beside the values); in the data active means fluorescence inhibition mostly above about 23%, no sharp cut-off; inactive means mostly below about 17%
FadD28 FP inh = inhibitors of FadD28 bisubstrate probe binding, primary screen, biochemical, fluorescence polarization, single point | Mycobacterium tuberculosis FadD28 fatty-acid-AMP ligase | inhibition, % at 12.5 µM | hit rate 0.22% among 360,000; in the data active means inhibition above about 8.5%, passing the limit was not always enough
Mtb FBA inh = Mtb FBA enzyme inhibitors, primary screen, biochemical, fluorescence, strain H37Rv. Fructose-bisphosphate aldolase (Mycobacterium tuberculosis (strain ATCC 25618 / H37Rv)), …. AID 588726, 2011. inhibition, % at 1 µM. purified M. tuberculosis FBA, fluorescence read-out. hit rate 2.3% among 360,000; in the data active means inhibition above about 27%;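 further: 0% = vehicle and 100% = reference inhibitor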
Rv3671c protease = Rv3671c serine protease inhibitors, primary screen, biochemical, fluorescence polarization, M. tuberculosis H37Rv. P9WHR9. inhibition, % at 5.96 µM. hit rate 0.048% among 320,000. AID 2606, 2010; in the data active means inhibition above about 38%;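 further: extracellular domain of Rv3671c used as enzyme; 0% = enzyme with DMSO and 100% = no enzyme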
Target sequence (P9WHR9 whole entry, looked up, the tested form may be a part): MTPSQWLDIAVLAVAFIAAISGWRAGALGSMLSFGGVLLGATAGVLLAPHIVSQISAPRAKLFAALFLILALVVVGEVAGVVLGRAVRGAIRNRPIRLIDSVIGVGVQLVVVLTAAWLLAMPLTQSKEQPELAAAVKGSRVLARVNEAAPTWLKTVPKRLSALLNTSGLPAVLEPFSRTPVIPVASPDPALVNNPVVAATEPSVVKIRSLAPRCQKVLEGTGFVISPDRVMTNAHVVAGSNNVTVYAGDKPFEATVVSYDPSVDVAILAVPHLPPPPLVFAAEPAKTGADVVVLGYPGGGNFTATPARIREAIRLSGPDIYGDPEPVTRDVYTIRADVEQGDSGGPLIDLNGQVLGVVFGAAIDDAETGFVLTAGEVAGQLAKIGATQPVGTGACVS
Mtb UGM inh = M. tuberculosis UGM enzyme inhibitors, primary screen, biochemical, fluorescence polarization, single point; UDP-galactopyranose mutase (Mycobacterium tuberculosis (strain ATCC 25618 / H37Rv)), …; purified UGM, fluorescence polarization probe displacement; inhibition, % at 10 µM; hit rate 0.06% among 320,000; AID 504406, 2011; in the data active means inhibition above about 10%, passing the limit was not always enough
GDH-TPI counter = GDH-TPI coupling enzyme inhibitors, primary screen, artefact control for M. tuberculosis FBA inhibitor project, biochemical, absorbance, full deck; GDH-TPI coupled enzyme counterscreen, NADH absorbance; inhibition, % at 4.8 µM; hit rate 1.2% among 360,000; AID 588335, 2011; in the data active means inhibition above about 30%;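 further: 0% = DMSO wells and 100% = wells lacking the enzyme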
* hit, by the source's call; ? = inconclusive; . = no result given; + = active, no number. The list is not random: actives were taken first. Their share in the collection is about 3.5%.

SMILES	Mtb hypoxia rep	FadD28 FP inh	Mtb FBA inh	Rv3671c protease	Mtb UGM inh	GDH-TPI counter
COCCn1c(=NC(=O)CSCC(=O)NC2CCCCC2)sc2cc(OC)ccc21	.	-1	-2	-14	-1	42*
CC1Oc2ccccc2N(CC(=O)NCCCN2CCOCC2)C1=O (stereo not given)	3	1	0	2	-1	0
c1ccc(-c2nc3c4ccccc4ccn3c2CN2CCOCC2)cc1	5	-4	6	-2	0	3
COc1cc(C=NNC(=O)C(=O)Nc2cccc(Cl)c2)cc(OC)c1O	.	-1	-4	.	.	39*
CN(C)c1ccc(C=NNC(=O)c2ccc(Cl)cc2)cc1	7	.	.	.	.	.
O=C(NCc1ccco1)c1cccc(-c2cncc3nccn23)c1	.	-5	123*	.	.	-2
COCc1cc(C)n(CC(=O)Nc2ccc(Cl)cc2Cl)c(=O)c1C#N	.	1	122*	2	1	31
N#CC(C#N)=Cc1ccc(N2CCOCC2)cc1	10	-1	-7	5	-1	41*
Oc1cccc(Nc2ncnc3ccccc23)c1	-4	0	1	-9	-2	11
Cc1cc(C)[n+]2[nH]c(N)c(N=Nc3ccccc3)c2n1	50*	-1	-9	-26	-1	30
CCCn1c(-c2cccs2)nc2nc3ccccc3nc21	22	-7	+	-2	-2	31*
COc1ccc(Cn2c3ccc(OC)cc3c3nc4ccccc4nc32)cc1	-2	-1	-3	7	2	8
Cc1ccc(/C=N/NC(=O)c2nnn(-c3nonc3N)c2CN(C)C)s1	.	-2	7	4	-1	24
CCOC(=O)c1oc2nc(C(C)C)c3c(c2c1N)CCC3	8	2	124*	-5	3	18
COc1ccc(C(=O)/C=C/NCc2ccc(C)cc2)cc1	.	-1	0	-7	1	44*
O=C(NN=Cc1ccccc1)c1ccc(-c2ccccc2)cc1	2	.	.	.	.	.
Cc1nc2c(c(=O)n1CCC1=CCCCC1)c1nc3ccccc3nc1n2N=Cc1ccccc1	10	.	.	.	.	.
COc1cc(/C=C(\C#N)c2nc3ccc(C)cc3[nH]2)cc([N+](=O)[O-])c1O	.	30*	-19	.	.	17
Cc1cc(/C=C(\C#N)C(=O)O)c(C)n1-c1ccc(Br)cc1	-3	-6	0	-11	1	32*
N=c1c2c(-c3ccccc3)c(-c3ccccc3)n(Cc3ccco3)c2ncn1CCCN1CCOCC1	21	8.8*	-2	-1	0	-8
CCOc1ccc2nc(NC(=O)c3ccc(C)o3)sc2c1	13	-3	6	-2	6	49*
CCCCn1c(/N=C/c2ccc(N(C)C)cc2)nc2ccccc21	.	-1	-4	0	-1	52*
CCOC(=O)Cc1csc(NN=Cc2ccccc2)n1	7	.	.	.	.	.
COCCCNC(=O)COc1cc2c(c3oc(=O)c(C)c(C)c13)CCC(C)(C)O2	4	-2	+	6	6	7
COc1cccc(/C=N/Nc2cc(Cl)nc(C)n2)c1O	.	-3	5	-2	-3	8
SMILES	Mtb hypoxia rep	FadD28 FP inh	Mtb FBA inh	Rv3671c protease	Mtb UGM inh	GDH-TPI counter
COc1ccc(-c2cc3ccc(OCc4nn[nH]n4)cc3oc2=O)cc1OC	16	-6	11	-1	0	42*
CC1CCCCN1Cc1c(O)ccc2c(=O)c(-c3nc4ccccc4s3)c(N)oc12 (stereo not given)	6	?	21	23	4	61*
COc1ccc(CCNC(=O)c2cc(-c3ccccn3)nc3ccccc23)cc1	30*	-5	-2	-1	-4	2
Cc1cc(OCC(=O)NCC2CCC(C(=O)O)CC2)c2c3c(c(=O)oc2c1)CCC3 (stereo not given)	.	-2	20	0	0	15
COc1ccc(C(C[N+](=O)[O-])C2(c3ccc(OC)c(OC)c3)C(=O)c3ccccc3C2=O)cc1 (stereo not given)	.	-2	-3	10	-2	41*
O=[N+]([O-])c1ccc(NN=Cc2c[nH]c3ccccc23)c(S(=O)(=O)Nc2ccc(Cl)cc2)c1	20	.	.	.	.	.
CCC(=O)N1N=C(c2ccc(NS(=O)(=O)c3ccc(C)cc3)cc2)CC1c1ccco1 (stereo not given)	8	-3	2	-17	0	2
O=S(=O)(O)c1ccc(O)c2cc(Nc3ccccc3)ccc12	3	59*	14	.	.	7
CC(C(N)C(=O)NC(C(=O)O)C1OC(n2ccc(=O)[nH]c2=O)C(O)C1O)C(O)c1ccc(O)cn1 (stereo not given)	8	.	.	.	.	.
CCN(CC)c1cc(C)c(C#N)c2nc3ccccc3n12	19	-4	23	1	1	-14
Cc1onc(-c2ccccc2)c1C(=O)NNC(=S)NC(=O)/C=C/c1cccs1	.	0	0	19	3	63*
Cc1oc2c(CN3CCCC3)c(O)ccc2c(=O)c1Oc1ccccc1Br	-1	-3	+	0	-1	24
CC(Cn1ncc(N2CCOCC2)c(Cl)c1=O)=NO	16	.	.	.	.	.
CCn1c(SCc2c(Cl)cccc2Cl)nc2nc3c(cc2c1=O)CCCC3	10	1	2	5	-1	-1
C(=N\n1cnnc1)/c1ccc(N2CCOCC2)cc1	.	-1	5	1	4	34*
COc1cc(/C=N/NC(=O)C(=O)NCc2cccnc2)ccc1O	.	0	0	-1	0	34*
O=C(O)CCn1c(-c2ccccn2)nc2ccccc21	-9	1	27*	3	-3	0
CCOC(=O)N=Nc1c(O)n(CC)c2ccccc12	13	-1	-2	8	0	13
CCCCC(=O)Nc1ccc(C(=O)NNC(=S)NC(=O)c2ccccc2[N+](=O)[O-])cc1	-10	-2	0	3	1	38*
Cc1cc(NN=Cc2ccc(O)cc2O)c2ccccc2n1	0	.	.	.	.	.
COCCNC(=O)c1cc2c(=O)n3cccc(C)c3nc2n(Cc2ccncc2)c1=N	-12	-1	+	-3	3	12
COc1ccc(/C=C(\NC(=O)c2cccs2)C(=O)NN)cc1OC	6	1	0	.	3	38*
N=c1c(C(=O)NC2CCCCC2)cc2c(=O)n3ccccc3nc2n1CC1CCCO1 (stereo not given)	-17	0	+	2	2	6

Bioassay records as filed in PubChem BioAssay.
